LASV entry inh = inhibitors of Lassa virus binding or entry into cells. Lassa virus pseudotyped entry inhibition, cell-based qHTS. Potency, µM (titrated, usually from 49.2 µM), most hits filed as inhibitors. 18,000 tested, 4.1% active
Marburg entry = inhibitors of Marburg virus binding or entry into cells; Marburg virus pseudotype entry/binding inhibition, cell-based; Potency, µM (top dose mostly 49.2 µM), hits mostly inhibitors; 18,000 tested, 6.5% active; AID 720532
Each line names hits and unclear results; the compound was inactive in the other large screens; ! = repeats disagree. This is a sample that favours compounds with a hit; in the whole collection about 8% have one here. Calls follow the shape of the full dose curve; tested in HEK293 cells.

COC(=O)N[C@H](CC(C)=O)c1ccc(Cl)cc1	none
CN(Cc1cnc2nc(N)nc(N)c2n1)c1ccc(C(=O)NC(CCC(=O)O)C(=O)O)cc1 (configuration not stated)	LASV entry inh inconclusive, Marburg entry 0.282µM
CC(C)(C)NCC(O)c1ccc(O)c(CO)c1 (configuration not stated)	none
N#Cc1ccc2c(c1)C[C@]1(CCCCN3C(=O)c4ccccc4C3=O)Oc3c(c(=O)oc4ccc(F)cc34)[C@@H]2O1	none
Cc1ccc2[nH]c(O)c(N=Nc3ccc(S(N)(=O)=O)cc3)c2c1	LASV entry inh inconclusive
O=C(NN=C1C[C@@H](O)[C@H](O)[C@H]2[C@@H]3C(=O)N(Cc4ccc5c(c4)OCO5)C(=O)[C@@H]3CC[C@H]12)OCc1ccccc1	none (no result: LASV entry inh)
COC(=O)[C@H](CC(C)C)N(Cc1ccc(Br)cc1)S(=O)(=O)CCl	none
CCn1c(-c2nonc2N)nc2c(C#CC(C)(C)O)ncc(OCC3CCNCC3)c21	Marburg entry 1.77µM (no result: LASV entry inh)
COc1cc(OC)c(OC)cc1CN1CCCC(c2nc(C)ncc2-c2ccc(F)cc2)C1 (configuration not stated)	Marburg entry 11.2µM
CCCC(=O)O[C@]1(C(=O)CO)CC[C@H]2[C@@H]3CCC4=CC(=O)CC[C@]4(C)[C@H]3[C@@H](O)C[C@@]21C	none
CCCCCCCCCCCCCCCC[N+](C)(C)C	LASV entry inh inconclusive, Marburg entry 8.9µM!
CCCCCC1C(=O)O[C@H](C)[C@@H](NC(=O)c2cccc(NC=O)c2O)C(=O)OC(C)C1OC(=O)CC(C)C (some centres not stated)	LASV entry inh inconclusive, Marburg entry 0.1µM
CCOc1ccccc1CN1CCCC(c2nc(C)ncc2-c2ccc(F)cc2)C1 (configuration not stated)	Marburg entry 10µM
Oc1cc(O)c2c(c1)O[C@H](c1ccc(O)c(O)c1)[C@@H](O)C2	none
CC1=C[C@@H](COCc2ccccc2)O[C@@]2(C1)C(=O)Nc1cccc(Br)c12	none
C=CCC1=C(C)C(OC(=O)C2C(C=C(C)C)C2(C)C)CC1=O (configuration not stated)	LASV entry inh 28µM, Marburg entry inconclusive
Cc1oc(-c2ccccc2NC(=O)c2cccnc2)nc1CNC(=O)c1ccc(N(C)C)cc1	none
COc1cccc(C(=O)N(Cc2cc3ccc(C)cc3nc2N(C)C)C2CC2)c1OC	LASV entry inh 5µM, Marburg entry 4µM
C1CCC(C(C[C@@H]2CCCCN2)C2CCCCC2)CC1	Marburg entry 7.9µM
COc1cc(=O)n2c(c1C(=O)N(C)Cc1nonc1C)CCN(Cc1cc(F)ccc1F)CC2	none
COc1cc([C@@H]2c3cc4c(cc3C(OC3OC5COC(C)OC5C(O)C3O)C3COC(=O)[C@@H]32)OCO4)cc(OC)c1O (some centres not stated)	LASV entry inh 7.94µM, Marburg entry 25.1µM
CN1CCN2c3ncccc3Cc3ccccc3C2C1 (configuration not stated)	Marburg entry inconclusive
COc1cc2ncn(-c3cc(OC(C)c4ccccc4Cl)c(C(N)=O)s3)c2cc1OC (configuration not stated)	Marburg entry 3.5µM (no result: LASV entry inh)
COC(C)(C)CCCC(C)C/C=C/C(C)=C/C(=O)OC(C)C (configuration not stated)	LASV entry inh 14.1µM!
N[C@H](Cc1ccc(O)cc1)C(=O)O	none
CC1=CC[C@@H](COc2ccccc2)O[C@@]2(C1)C(=O)N(Cc1ccc(F)cc1)c1cccc(Br)c12	none
C=CCOC(=O)C(C(C)=O)[C@@H](NC(=O)OC)c1cccc(C)c1 (some centres not stated)	Marburg entry inconclusive
CCCCCC(=O)N1C[C@H](O)[C@@H](n2cc(-c3ccc(F)cc3)nn2)C[C@H]1c1ccccc1	none
C=CCN1c2ccccc2[C@]23CCC(=O)N(Cc4ccco4)C2=NC(C(=O)OC)=C(C(=O)OC)[C@H]13	none
CCn1c(-c2nonc2N)nc2c(C#CC(C)(C)O)ncc(OCC3CCCN3)c21 (configuration not stated)	Marburg entry 1.25µM (no result: LASV entry inh)
CN(C)c1ccc(/C=C2\C(=O)Nc3ccccc32)cc1	LASV entry inh 14.1µM
CNc1ccnc(-c2ccccc2CN(C)C)n1	none
COC(=O)C1=C(C(=O)OC)[C@@H]2N(Cc3ccccc3)c3ccccc3[C@@]23C[C@@H](CO)N(C(=O)CC(C)C)C3=N1	none
COC(=O)C1=C(C(=O)OC)[C@@H]2N(CC=C(C)C)c3ccccc3[C@@]23CCC(=O)N(CCc2ccccn2)C3=N1	none
C[C@@H]1[C@@H](c2ccccc2)Oc2c(Cl)cccc2S(=O)(=O)N1Cc1ccc(F)cc1F	none
CN(CCc1ccc(Cl)c(Cl)c1)[C@@H]1CCCC[C@@H]1N1CCCC1	LASV entry inh inconclusive, Marburg entry 7.9µM
CCn1c(-c2nonc2N)nc2ccccc21	Marburg entry inconclusive
CCCCCC(=O)N1C[C@H](n2cc(C3CC3)nn2)[C@@H](O)C[C@H]1c1ccc(C)cc1	none
CC(C)=CCCC(C)=CCON=C1C[C@@H](O)[C@@H](O)[C@@H]2[C@H]3C(=O)N(Cc4ccc5c(c4)OCO5)C(=O)[C@@H]3CC[C@@H]12	none (no result: LASV entry inh)
CNCCCC1c2ccccc2C=Cc2ccccc21	LASV entry inh inconclusive, Marburg entry 7.08µM

Screening results from PubChem.
